We go through 23 compounds from PubChem BioAssay.

SMILES strings stand for the structures. Several values for one entry are separate records, joined by “and”; a condition that tells them apart may be missing. Equal entries are not always repeated. Activity calls are given as the source filed them.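 How the source made its calls, unless noted: active means compounds whose cell count with miR-34 switched on is under 0.7 times the count with it off; inactive means the rest.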

For assay [1], the system named is Aerobactin synthetase IucA (Klebsiella pneumoniae). In words: inhibition of K. pneumoniae IucA enzyme – biochemical, Tocris library, absorbance (AID 1345561; call rule not given here;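 further: 100% = enzyme without compound and 0% = no enzyme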). Particulars: purified IucA enzyme assay, absorbance (OD) read-out; stronger effect = lower value;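 tested at 8 µM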.
A short description of assay [2]: viability loss with induced miR-34 in A549 – imaging, A549 dox-inducible miR-34, nuclei and caspase counts, primary screen (AID 1347080). Conditions: A549 miR-34 inducible, Hoechst nuclei count, 48 h.
Assay [3] is described as follows: galactose survival enhancers in mitochondrial complex I cybrids – cell-based, galactose medium, ATP luminescence, primary screen (AID 1645843;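 active means z-score of at least 1.8 in each of two replicates, scored against plate mean and spread of sample wells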;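 further: positive z means more ATP and so rescue of galactose-driven cybrid death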). Conditions: complex I mutant cybrid cells, 72 h, stronger effect = higher value.
Setting [4] is: stronger effect = lower value, cell number ratio, induced over uninduced.
Where [5] appears, read: measured here: relative caspase fold change +Dox/-Dox.
The mark [6] stands for this setting: measured here: total cells with miR-34 induction, stronger effect = lower value.
The mark [7] stands for this setting: measured here: total cells without miR-34 induction.

With `CCCN[C@@H]1CCc2c(OC)cccc2[C@@H]1C`, the remaining activity – broadly, the signal under treatment as a percentage of the control signal – in assay [1] was 99.1% (inactive). The values for the fold change in assay [2] (setting [4]) and in assay [2] (setting [5]) were 0.939 (inactive) and 1.14, respectively. Moreover, the results for the cell count in assay [2] (setting [6]) and in assay [2] (setting [7]) were 8780 and 9360, respectively. Moreover, in assay [3], the z-score was 0.12 (inactive).

`CN1C2CCC1CC(OC(c1ccc(F)cc1)c1ccc(F)cc1)C2` (stereo not drawn): the remaining activity in assay [1] is 99.4% (inactive). Besides, the fold change in assay [2] (setting [4]) was 1.03 (inactive); in assay [2] (setting [5]), 1.19. In addition, the cell count in assay [2] (setting [6]) amounted to 7710; in assay [2] (setting [7]), 7460. Further, the z-score in assay [3] was -0.46 (inactive).

For `CC[N+](CC)(CCCNC1=CC(=O)C(NCCC[N+](CC)(CC)Cc2ccccc2)=CC1=O)Cc1ccccc1`, the remaining activity in assay [1] is 81.3% (inactive). Moreover, the fold change in assay [2] (setting [4]) is 0.951 (inactive); in assay [2] (setting [5]), 0.768. The figures for the cell count in assay [2] (setting [6]) and in assay [2] (setting [7]) were 8950 and 9410, respectively. For the same compound, the z-score in assay [3] is -0.46 (inactive).

With `NCC(CS(=O)(=O)O)c1ccc(Cl)cc1` (stereo not drawn), the remaining activity in assay [1] is 108% (inactive). The fold change in assay [2] (setting [4]) was 0.961 (inactive); in assay [2] (setting [5]), 1.04. Moreover, the cell count in assay [2] (setting [6]) is 9200; in assay [2] (setting [7]), 9570. The z-score in assay [3] is 0.475 (inactive).

Regarding `CNCCc1cnc[nH]1`, the remaining activity in assay [1] is 101% (inactive). The fold change in assay [2] (setting [4]) is 0.965 (inactive); in assay [2] (setting [5]), 0.943. Moreover, the cell count in assay [2] (setting [6]) was 9430; in assay [2] (setting [7]), 9770. Also, the z-score in assay [3] is 0.115 (inactive).

In the case of `CCOc1cncc(/C=C/CCNC)c1`, the remaining activity in assay [1] was 108% (inactive). The fold change in assay [2] (setting [4]) is 0.967 (inactive); in assay [2] (setting [5]), 1.27. For the same compound, the cell count was 8770 in assay [2] (setting [6]) and 9060 in assay [2] (setting [7]). Further, the z-score in assay [3] is -0.075 (inactive).

For the compound `c1cc(Cc2cnc[nH]2)ccn1`, in assay [1], the remaining activity is 105% (inactive). For the same compound, the fold change was 0.985 (inactive) in assay [2] (setting [4]) and 1.35 in assay [2] (setting [5]). Moreover, the values for the cell count in assay [2] (setting [6]) and in assay [2] (setting [7]) were 9560 and 9710, respectively. The z-score in assay [3] was -0.25 (inactive).

Take `Cc1ccc2c(c1)Cc1c(C(=O)NN3CCCCC3)nn(-c3ccc(Cl)cc3Cl)c1-2`: the remaining activity in assay [1] is 102% (inactive). Besides, the fold change in assay [2] (setting [4]) is 0.912 (inactive); in assay [2] (setting [5]), 1.23. In addition, the cell count in assay [2] (setting [6]) is 5690; in assay [2] (setting [7]), 6240. Besides, the z-score in assay [3] was -0.67 (inactive).

As for `c1ccc(C2CNCc3ccccc32)cc1` (stereo not drawn), in assay [1], the remaining activity was 117% (inactive). In addition, the fold change in assay [2] (setting [4]) is 0.949 (inactive); in assay [2] (setting [5]), 0.998. The cell count was found to be 8070 in assay [2] (setting [6]) and 8500 in assay [2] (setting [7]). Besides, the z-score in assay [3] is -0.455 (inactive).

`Cc1ccc2c(c1)C1(CCN(CCc3nc(-c4ccccc4)oc3C)CC1)OC(=O)N2`: in assay [1], the remaining activity is 95% (inactive). The values for the fold change in assay [2] (setting [4]) and in assay [2] (setting [5]) were 0.966 (inactive) and 1.87, respectively. The cell count in assay [2] (setting [6]) is 5420; in assay [2] (setting [7]) it was 5610. Further, in assay [3], the z-score is -0.635 (inactive).

For the compound `O=C1Nc2cc(Cl)c(Cl)cc2N2CCNCC12` (stereo not drawn), in assay [1], the remaining activity is 125% (inactive). Also, the fold change was 0.949 (inactive) in assay [2] (setting [4]) and 0.693 in assay [2] (setting [5]). Moreover, the cell count in assay [2] (setting [6]) worked out at 8510; in assay [2] (setting [7]) it was 8970. The z-score in assay [3] is -0.265 (inactive).

In the case of `NC1(c2ccccc2Cl)CCCCC1=O` (stereo not drawn), in assay [1], the remaining activity is 88.2% (inactive). In addition, the fold change in assay [2] (stronger effect = lower value) was 0.898 (inactive); in assay [2] (setting [5]) it was 1.86. For the same compound, the cell count in assay [2] (setting [6]) was 9020; in assay [2] (setting [7]) it was 10000. In addition, the z-score in assay [3] was 1.53 (inactive).

On to `CC(C)n1cnc2c(C(=O)N[C@H]3CN4CCC3CC4)cc(Cl)cc21`, for which the remaining activity in assay [1] was 102% (inactive). For the same compound, the fold change is 0.928 (inactive) in assay [2] (setting [4]) and 0.88 in assay [2] (setting [5]). Besides, the cell count turned out to be 8010 in assay [2] (setting [6]) and 8630 in assay [2] (setting [7]). Further, the z-score in assay [3] is 2.03 (inactive).

Regarding `CC(C(=O)OC1CC2CCC(C1)N2C)c1ccc(Br)cc1` (stereo not drawn), the remaining activity in assay [1] was 87.5% (inactive). The fold change in assay [2] (setting [4]) was 0.964 (inactive); in assay [2] (setting [5]) it was 0.964. For the same compound, the cell count is 8760 in assay [2] (setting [6]) and 9090 in assay [2] (setting [7]). Moreover, the z-score in assay [3] is -0.795 (inactive).

For the compound `Cc1o[nH]c(=O)c1C[C@H](N)C(=O)O`, the remaining activity in assay [1] was 106% (inactive). Also, the fold change in assay [2] (setting [4]) is 1.04 (inactive); in assay [2] (setting [5]), 0.71. For the same compound, the cell count in assay [2] (setting [6]) is 9160; in assay [2] (setting [7]), 8800. The z-score in assay [3] was 0.59 (inactive).

In the case of `Oc1ccc2c3c1O[C@H]1c4c(c5ccccc5n4Cc4ccccc4)C[C@@]4(O)C(C2)N(CC2CC2)CC[C@]314`, the remaining activity in assay [1] was 94.5% (inactive). Moreover, the fold change is 0.935 (inactive) in assay [2] (stronger effect = lower value) and 1.27 in assay [2] (setting [5]). In addition, the cell count is 2600 in assay [2] (setting [6]) and 2780 in assay [2] (setting [7]). The z-score in assay [3] is -1.2 (inactive).

As to `O=C(O)/C=C/CO`, in assay [1], the remaining activity was 109% (inactive). Besides, the fold change in assay [2] (setting [4]) is 0.992 (inactive); in assay [2] (setting [5]), 0.9. The cell count in assay [2] (setting [6]) was determined as 9440; in assay [2] (setting [7]), 9510. Besides, the z-score in assay [3] is -0.335 (inactive).

With `CCN(CC)CCO[C@H]1CC[C@@]2(C)C(=CC[C@@H]3[C@@H]2CC[C@]2(C)C(=O)CC[C@@H]32)C1`, the remaining activity in assay [1] is 113% (inactive). Also, the fold change in assay [2] (setting [4]) was 0.896 (inactive) and 0.878 (inactive); in assay [2] (setting [5]) it was 0.558 and 0.739. The cell count is 5320 and 6330 in assay [2] (setting [6]); 5930 and 7220 in assay [2] (setting [7]). The z-score in assay [3] is -0.79 (inactive).

With `CN1Cc2ccccc2[C@@H]2c3cccc4[nH]cc(c34)C[C@H]21`, the remaining activity in assay [1] was 114% (inactive). Besides, the fold change was 0.936 (inactive) in assay [2] (setting [4]) and 0.677 in assay [2] (setting [5]). For the same compound, the cell count in assay [2] (setting [6]) was 4560; in assay [2] (setting [7]), 4870. For the same compound, the z-score in assay [3] was -0.7 (inactive).

For `CCCCCOc1c(OC)ccc2cc(C(=O)NCc3ccc4c(c3)OCO4)c(=O)[nH]c12`, the remaining activity in assay [1] is 107% (inactive). The fold change in assay [2] (setting [4]) was 1.04 (inactive); in assay [2] (setting [5]), 1.43. Moreover, the cell count in assay [2] (setting [6]) is 5450; in assay [2] (setting [7]) it was 5260. Also, the z-score in assay [3] was 0.125 (inactive).

`CN1CC[C@@H]2CN3CCc4cccc(c43)[C@@H]2C1`: the remaining activity in assay [1] is 120% (inactive). Further, the figures for the fold change in assay [2] (setting [4]) and in assay [2] (setting [5]) were 0.917 (inactive) and 0.673, respectively. Also, the values for the cell count in assay [2] (setting [6]) and in assay [2] (setting [7]) were 8120 and 8850, respectively. Further, the z-score in assay [3] was -0.34 (inactive).

For `Cn1cc(C(=O)C(=O)N[C@H]2CN3CCC2CC3)c2ccccc21`, in assay [1], the remaining activity is 92.5% (inactive). Besides, the fold change in assay [2] (setting [4]) is 0.891 (inactive); in assay [2] (setting [5]) it was 1.06. Further, the cell count in assay [2] (setting [6]) was 8410; in assay [2] (setting [7]), 9440. Further, the z-score in assay [3] was 0.935 (inactive).

For the compound `CN(C)c1ccc(/C=C2\CCCN=C2c2cccnc2)cc1`, in assay [1], the remaining activity is 94.5% (inactive). The fold change in assay [2] (setting [4]) was 0.947 (inactive); in assay [2] (setting [5]) it was 1.33. Also, the cell count in assay [2] (setting [6]) came out at 8030; in assay [2] (setting [7]), 8480. In assay [3], the z-score is -0.4 (inactive).
